Assay [1] has as its system CRL-7250. The experiment in a line: Cytotoxic Profiling of Annotated Libraries Using Quantitative High-Throughput Screening (AID 1296008). For max response: % is set by controls: 0 for no effect and ±100 for the full control effect. Note: potency is the fitted concentration of half-maximal effect. The conditions noted are these: Five cell lines viability, CellTiter-Glo ATP luminescence, 48-72 h; max response: hits give low values. A digest of the protocol:
(§1)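 Cytotoxicity was measured as CellTiter-Glo ATP luminescence, read after 10 min at room temperature. Compound treatment of the cells lasted 48 or 72 hr at 37 degrees Celsius in a qHTS format.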

In assay [2] the test system is HaCat. Described as above. Conditions: Five cell lines viability, CellTiter-Glo ATP luminescence, 48-72 h; max response: hits give low values. Summed up:
as §1
Background: Cellular ATP, detected with luciferase, serves as a proxy for viable cell number.

Assay [3] concerns KB-3-1. Described as above. The conditions noted are these: Five cell lines viability, CellTiter-Glo ATP luminescence, 48-72 h; max response: hits give low values. A digest of the protocol:
as §1

Assay [4] relates to NIH3T3. The assay is described as above. Conditions: Five cell lines viability, CellTiter-Glo ATP luminescence, 48-72 h; max response: hits give low values. Summed up: as §1
Assay [5] relates to HEK293. The assay is described as above. The conditions noted are these: Five cell lines viability, CellTiter-Glo ATP luminescence, 48-72 h; max response: hits give low values. Summed up: as §1
The subject of assay [6] is SC27B. Kind of assay: qHTS profiling for inhibitors of Plasmodium falciparum proliferation (AID 504749).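 Note: 0% = DMSO vehicle and full inhibition = artemisinin control.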 Conditions: P. falciparum in erythrocytes, SYBR Green DNA, 72 h; series mostly up to 28.7 µM. A digest of the protocol: (§2)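 Three-day growth assay of blood-stage parasites in erythrocytes (0.3% parasitemia, 2.5% hematocrit) at 37 C, 5% CO2, quantified by SYBR Green DNA staining after overnight detergent lysis.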

Assay [7] has as its system TAB109. Described as above. The conditions noted are these: P. falciparum in erythrocytes, SYBR Green DNA, 72 h; series mostly up to 28.7 µM. Summed up:
as §2

The test system of assay [8] is TAB113. The assay is described as above. The conditions noted are these: P. falciparum in erythrocytes, SYBR Green DNA, 72 h; series mostly up to 28.7 µM. Summed up:
as §2

The subject of assay [9] is TAB165. The description is as above. The conditions noted are these: P. falciparum in erythrocytes, SYBR Green DNA, 72 h; series mostly up to 28.7 µM. A digest of the protocol: as §2
The subject of assay [10] is W2. The assay is described as above. Conditions: P. falciparum in erythrocytes, SYBR Green DNA, 72 h; series mostly up to 28.7 µM. A digest of the protocol:
as §2

Inconclusive results are not listed. Values without a mark were called inactive. The source made the active and inactive calls. Calls come from the whole dose curve; as a rule, active = well fitted inhibition curve with a large enough effect; inconclusive = small, poorly fitted or top-dose-only effect; inactive = flat fitted curve, though single readings scatter. Where a SMILES comes first, the peptide text is derived from it. The star is where a group is joined. Cbz = O=C(OCc1ccccc1)*; CH2F = FC*
Note: nearly all actives have a fitted effect of over 60% in size.

Consider `CC(C)=C1CC2[C@](C)(CC[C@@H](OC(=O)C3(C)OC3C)[C@@]2(C)O)CC1=O` (some centres undefined), for which the molecule was classed as inactive in [1] and in assay [2]. The max response in assay [3] is 6.8%; in [4] it was -3.35%.
Take `CC(=O)OC1CC(=O)C2(C)C3CC4=C(OC(C)CC4=O)OC3(C)CCC2C1(C)C` (centres undefined): the result in assay [1], in assay [2] and in [3] was inactive. Besides, the max response in assay [5] was 2.23%; in [4] it was 1.19%.
Regarding `CC1(C(=O)O)CCCC2(C)C3CCC4CC3(CCC12)CC4C(=O)O` (centres undefined), the result in [1], in assay [2] and in [4] was inactive. In addition, the max response in assay [5] is 1.27%; in [3] it was 6.21%.
As for `CCOC(=O)C(CCc1ccccc1)NC(C)C(=O)N1Cc2ccccc2CC1C(=O)O` (centres undefined), the outcome in [6], in [7], in assay [8], in assay [9], in assay [10] and in assay [4] was inactive. The max response was -6.01% in assay [1], -4.89% in assay [5], -10.9% in assay [2] and -4.78% in assay [3].
For the molecule `COC(=O)C(CC1(O)c2ccccc2N2C(=O)C(CC(C)C)NC21)n1cnc2ccccc2c1=O` (centres undefined), the call in assay [1], in assay [2], in [3] and in [4] was inactive. Also, the max response in [5] is -5.33%.
Regarding `Cc1cn2cc(CC(=O)N3CCC4(CC3)CN(Cc3ccc(-n5nccn5)cc3Cl)C4)nc2s1`, the results for the max response in assay [1], in assay [2] and in assay [3] were 2.68%, 2.32% and 0.0455%, respectively. In addition, the Potency in assay [5] was 16.4 µM (active). Besides, the result in [4] was inactive.
For `C/C1=C\CC[C@]2(C)O[C@H]2C(=O)c2c(C)coc2C1`, the max response in assay [1] was 1.23%; in assay [5] it was -1.35%; in assay [3], -3.14%. In addition, the call in assay [2] and in assay [4] was inactive.
Turning to `C=CC(C)(O)CC/C=C(\C)COC1O[C@H](CO)[C@@H](O)[C@H](O)[C@H]1O` (some centres undefined), the max response in [1] was -13.2%; in assay [5], 0.0631%; in assay [3] it was 1.01%; in assay [4], 3.77%. In assay [2], the outcome was inactive.
For `COc1ccc(/C=C/C(=O)O[C@@H]2[C@@H](O[C@@H]3O[C@H](CO)[C@@H](O)[C@H](O)[C@H]3O)[C@@H](O)[C@H](O[C@H]3C4C=CO[C@@H](O[C@@H]5O[C@H](CO)[C@@H](O)[C@H](O)[C@H]5O)C4[C@@]4(CO)O[C@@H]34)O[C@H]2C)cc1` (some centres undefined), the max response in [1] was -8.31%; in assay [5], -3.69%; in [3], -1.62%. Moreover, the molecule was called inactive in assay [2] and in [4].
For `C=C1C(O)CCC2(C)CC3(OC)OC(=O)C(C)=C3CC12` (centres undefined), the result in assay [1], in assay [2] and in assay [4] was inactive. The max response in assay [5] is 0.468%; in assay [3], 3.24%.
In the case of `O=C(O)CC1CCC(c2ccc(NC(=O)c3nnc(Nc4ccc(F)c(F)c4)o3)cc2)CC1` (centres undefined), the figures for the max response in assay [1] and in assay [5] were 1.15% and 1.04%, respectively. The outcome in assay [2], in assay [3] and in assay [4] was inactive.
In the case of `C=C1CC[C@@]2(OC1)O[C@H]1CC3[C@@H]4CC=C5C[C@H](O[C@H]6OC[C@@H](O)C(O)[C@@H]6O[C@@H]6O[C@@H](C)[C@H](O)[C@@H](O[C@@H]7O[C@H](CO)[C@@H](O)[C@H](O)[C@H]7O)[C@H]6O)C[C@@H](O)[C@]5(C)C4CC[C@]3(C)[C@H]1[C@@H]2C` (some centres undefined), the max response in [1] is 3.7%; in assay [5] it was -14.3%; in [3] it was -1.49%. Further, the result in assay [2] and in assay [4] was inactive.
As to `CCc1cccc2c3c([nH]c12)[C@@](CC)(CC(=O)O)OCC3`, the outcome in [6], in assay [7], in assay [8], in assay [9], in [10] and in assay [2] was inactive. Further, in assay [3], the molecule was called inactive. Also, the max response in assay [1] was 0.605%; in assay [5], 3.28%; in assay [4], 1.91%.
For the molecule `O=C(OCC(O)CO[C@@H]1O[C@H](C(=O)O)[C@@H](O)[C@H](O)[C@H]1O)c1ccccc1` (some centres undefined), the max response in assay [1] was 4.18%; in [5] it was -2.05%; in assay [3] it was 0.261%; in assay [4], 0.296%. Further, the molecule was classed as inactive in assay [2].
For `CCC(C)/C=C(C)/C=C/C1=CC2=C(Cl)C(=O)C(C)(O)C(=O)C2(O)C(OC)O1` (centres undefined), the max response was -11.8% in [1] and -3.29% in [5]. The molecule was called inactive in assay [2], in assay [3] and in assay [4].
For `COC(=O)CC[C@H](NC(=O)[C@H](CC(C)C)NC(=O)OCc1ccccc1)C(=O)N[C@@H](Cc1cnc[nH]1)C(=O)N[C@@H](CC(=O)OC)C(=O)CF` (Cbz-LE(OMe)HD(OMe)-CH2F), the molecule was called inactive in assay [1], in assay [2], in assay [3] and in assay [4]. Further, in [5], the max response was 2.63%.
Take `CC(=O)OCC1OC(OC2COC(OC3COC(OC4C(OC5C(CO)OC(OC6CCC7(C)C(CCC8(C)C7CC=C7C9CC(C)(C)CCC9(C(=O)OC9OC(CO)C(O)C(O)C9OC9OCC(OC%10OCC(O)(CO)C%10O)C(O)C9O)C(O)CC78C)C6(C)C)C(O)C5O)OCC(O)C4O)C(O)C3O)C(O)C2O)C(OC(=O)/C=C/c2ccccc2)C(O)C1OC(C)=O` (centres undefined): the max response in assay [1] is 2.77%; in assay [5], -18.2%; in [3], 4.45%; in assay [4], -0.042%. Further, the molecule was called inactive in [2].
